The text below walks through data of PubChem BioAssay (EPA / NIEHS).

Assay [1] concerns the target rat Gamma-Aminobutyric Acid Type B Receptor (GABBR), Gabbr1 (gene 81657) (UniProt Q9Z0U4). Nature of the assay: NVS_GPCR_rGABBR: NovaScreen (NVS) G Protein-Coupled Receptor Assay for rat Gamma-Aminobutyric Acid Type B Receptor (GABBR) (AID 2283301). An outline of the steps:
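Radioligand displacement on rat cortical membranes, 1 h, filter-based scintillation counting. Primary screen at 25 uM in duplicate; compounds passing threshold re-tested in concentration-response up to 50 uM; loss of binding fitted against DMSO.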

Assay [2] deals with rat Histamine Receptor (H3), Hrh3 (gene 85268) (UniProt Q9QYN8). Nature of the assay: NVS_GPCR_rH3: NovaScreen (NVS) G Protein-Coupled Receptor Assay for rat Histamine Receptor (H3) (AID 2283303). In outline:
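Rat forebrain membranes incubated 1 h with compound; radioligand displacement measured by filter-based scintillation counting. Single-concentration duplicates at 25 µM, then concentration-response up to 50 µM, relative to DMSO.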

For assay [3], the target named is Metabotropic glutamate receptor 1 (Rattus norvegicus) (UniProt P23385). Briefly: NVS_GPCR_rmMGluR1: NovaScreen (NVS) G Protein-Coupled Receptor Assay for rat Glutamate Metabotropic Receptor 1 (MGluR1) (AID 2283305). An outline of the steps: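 Rat cerebellum membrane preparation, radioligand displacement binding read by filter-based scintillation counting 1 hour after dosing. Initial duplicate single-point screen at 25 uM, then concentration-response up to 50 uM; loss of signal versus DMSO baseline scored.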
Chain of Metabotropic glutamate receptor 1 (Rattus norvegicus) (P23385 whole entry, looked up): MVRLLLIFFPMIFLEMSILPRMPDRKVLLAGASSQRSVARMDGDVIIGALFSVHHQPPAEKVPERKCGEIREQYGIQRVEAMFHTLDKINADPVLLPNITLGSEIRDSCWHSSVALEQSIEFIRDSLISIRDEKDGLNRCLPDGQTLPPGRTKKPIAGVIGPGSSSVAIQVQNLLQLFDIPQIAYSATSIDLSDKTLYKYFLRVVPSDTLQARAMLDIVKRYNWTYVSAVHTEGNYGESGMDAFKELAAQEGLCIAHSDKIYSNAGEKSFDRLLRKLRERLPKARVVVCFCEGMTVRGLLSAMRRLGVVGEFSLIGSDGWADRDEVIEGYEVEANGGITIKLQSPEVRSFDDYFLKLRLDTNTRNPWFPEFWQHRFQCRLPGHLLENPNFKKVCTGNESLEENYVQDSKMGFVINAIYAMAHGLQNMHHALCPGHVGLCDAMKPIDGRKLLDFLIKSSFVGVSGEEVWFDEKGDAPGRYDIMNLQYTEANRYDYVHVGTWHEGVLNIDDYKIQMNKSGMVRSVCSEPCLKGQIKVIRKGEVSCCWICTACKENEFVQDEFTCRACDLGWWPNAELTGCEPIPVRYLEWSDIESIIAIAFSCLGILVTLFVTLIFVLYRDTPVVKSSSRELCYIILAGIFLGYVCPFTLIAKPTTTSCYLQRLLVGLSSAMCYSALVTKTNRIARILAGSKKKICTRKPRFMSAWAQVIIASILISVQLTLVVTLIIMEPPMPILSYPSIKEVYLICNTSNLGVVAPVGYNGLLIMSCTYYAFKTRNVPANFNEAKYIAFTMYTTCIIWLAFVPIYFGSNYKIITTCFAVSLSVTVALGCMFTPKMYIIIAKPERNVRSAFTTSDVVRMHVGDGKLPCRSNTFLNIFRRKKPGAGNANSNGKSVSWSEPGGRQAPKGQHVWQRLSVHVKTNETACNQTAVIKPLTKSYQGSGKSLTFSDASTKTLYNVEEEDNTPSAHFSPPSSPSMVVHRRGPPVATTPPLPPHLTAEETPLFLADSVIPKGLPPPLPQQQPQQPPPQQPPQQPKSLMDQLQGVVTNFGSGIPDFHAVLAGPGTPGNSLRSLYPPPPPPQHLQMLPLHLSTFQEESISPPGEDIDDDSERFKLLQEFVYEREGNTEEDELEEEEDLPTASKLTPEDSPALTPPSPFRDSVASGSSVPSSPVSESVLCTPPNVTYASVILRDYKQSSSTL

Results filed as inconclusive are left out. Activity calls are given as the source filed them. Rule for the calls: active = hit-call score of the fitted dose curve at least 0.9, where 1 is the maximum; inconclusive = response in the unintended direction; inactive = score below 0.9.

Chain of rat Histamine Receptor (H3), Hrh3 (gene 85268) (Q9QYN8 whole entry, looked up): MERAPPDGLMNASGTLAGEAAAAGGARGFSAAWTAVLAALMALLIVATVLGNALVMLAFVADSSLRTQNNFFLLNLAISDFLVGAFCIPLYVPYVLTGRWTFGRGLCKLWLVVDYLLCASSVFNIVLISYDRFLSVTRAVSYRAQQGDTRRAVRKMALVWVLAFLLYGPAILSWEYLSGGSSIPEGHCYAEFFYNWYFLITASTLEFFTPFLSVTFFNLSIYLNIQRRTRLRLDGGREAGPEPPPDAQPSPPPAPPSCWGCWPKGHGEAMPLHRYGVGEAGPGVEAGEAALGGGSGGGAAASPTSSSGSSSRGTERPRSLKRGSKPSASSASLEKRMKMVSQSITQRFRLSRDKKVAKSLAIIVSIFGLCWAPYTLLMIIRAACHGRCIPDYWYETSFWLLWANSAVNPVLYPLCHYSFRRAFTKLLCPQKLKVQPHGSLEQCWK
Chain of rat Gamma-Aminobutyric Acid Type B Receptor (GABBR), Gabbr1 (gene 81657) (Q9Z0U4 whole entry, looked up): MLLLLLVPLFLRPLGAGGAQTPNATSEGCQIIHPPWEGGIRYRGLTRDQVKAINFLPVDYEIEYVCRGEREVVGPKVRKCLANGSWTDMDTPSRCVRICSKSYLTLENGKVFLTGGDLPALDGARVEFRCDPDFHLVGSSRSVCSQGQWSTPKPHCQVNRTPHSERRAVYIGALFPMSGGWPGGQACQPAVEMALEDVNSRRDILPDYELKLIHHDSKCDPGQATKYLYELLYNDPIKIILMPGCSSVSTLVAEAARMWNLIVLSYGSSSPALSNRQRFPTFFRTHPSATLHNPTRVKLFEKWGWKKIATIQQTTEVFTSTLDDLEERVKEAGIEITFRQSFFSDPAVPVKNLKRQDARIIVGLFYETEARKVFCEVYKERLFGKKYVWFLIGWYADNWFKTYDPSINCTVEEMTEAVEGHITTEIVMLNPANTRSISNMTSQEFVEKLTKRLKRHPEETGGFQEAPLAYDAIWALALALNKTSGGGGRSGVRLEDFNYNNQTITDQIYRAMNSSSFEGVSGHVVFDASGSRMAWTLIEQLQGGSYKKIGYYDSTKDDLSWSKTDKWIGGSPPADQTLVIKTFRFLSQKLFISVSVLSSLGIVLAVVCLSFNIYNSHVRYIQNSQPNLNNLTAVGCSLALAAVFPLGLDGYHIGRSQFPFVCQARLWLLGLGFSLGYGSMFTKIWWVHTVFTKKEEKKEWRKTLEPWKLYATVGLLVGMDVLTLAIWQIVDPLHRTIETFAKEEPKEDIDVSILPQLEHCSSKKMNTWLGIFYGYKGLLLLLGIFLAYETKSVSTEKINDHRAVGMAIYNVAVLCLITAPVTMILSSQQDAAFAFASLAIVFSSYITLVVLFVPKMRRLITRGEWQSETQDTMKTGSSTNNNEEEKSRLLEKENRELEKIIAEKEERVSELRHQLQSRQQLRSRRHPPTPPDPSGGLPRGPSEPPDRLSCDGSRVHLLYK

For `Cc1cc(C2CC2)nc(Nc2ccccc2)n1`, the molecule was called inactive in assay [1].
On to `COP(=O)(NC(C)=O)SC` (stereo not given), for which, in assay [1], the molecule was called inactive.
One may read the AC50 as the concentration giving half of the maximal activity seen. On to `N#CSCSC#N`, for which the AC50 in assay [2] was 9.77 µM (active).
With `COP(=O)(OC)OC(Br)C(Cl)(Cl)Br` (stereo not given), in assay [2], the AC50 was 5.79 µM (active).
Consider `CC[C@H](C)[C@H]1O[C@]2(C=C[C@@H]1C)C[C@@H]1C[C@@H](C/C=C(\C)[C@@H](O[C@H]3C[C@H](OC)[C@@H](O[C@H]4C[C@H](OC)[C@@H](NC)[C@H](C)O4)[C@H](C)O3)[C@@H](C)/C=C/C=C3\CO[C@@H]4[C@H](O)C(C)=C[C@@H](C(=O)O1)[C@]34O)O2`, for which, in assay [3], the AC50 is 12.7 µM (active).
